Inconclusive results are not listed. Unmarked numbers belong to inactive results. Active and inactive are the calls of the source. The call rests on the fitted dose curve; in most records, active means well fitted inhibition curve with a large enough effect; inconclusive means small, poorly fitted or top-dose-only effect; inactive means flat fitted curve, though single readings scatter. Peptide text beside a SMILES is read from it.
Tested on: CP203
Assay: qHTS profiling for inhibitors of Plasmodium falciparum proliferation (AID 504749); further: nearly all actives have a fitted effect of over 60% in size;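 on activity, negative = inhibition: 0% = DMSO vehicle and full inhibition = artemisinin control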
Conditions: P. falciparum in erythrocytes, SYBR Green DNA, 72 h; series mostly up to 28.7 µM; activity, negative = inhibition: at the top concentration
From the text: NIH National Institute of Allergy and Infectious Diseases [NIAID] NIH Chemical Genomics Center [NCGC] MLPCN Grant: None Assay Provider: Xinzhuan Su, NIAID NCGC Assay Overview: Plasmodium falciparum is a virulent malarial parasite that kills 1-2 million people worldwide each year. Transmitted by mosquitoes, the sporozoite form of the parasite enters the blood stream to infect hepatocytes, where they become merozoites that infect red blood cells (erythrocytes). Within erythrocytes, merozoites begin a […] cycle of growth and division, after which the parasite is released to infect new red blood cells. Gametocytes, which form within erythrocytes as well, circulate in the bloodstream and are ingested by the mosquito, thereby completing the life cycle. To profile malarial isolates for differential chemical responses and to identify inhibitors of malarial growth, an assay that measures P. falciparum growth and replication within erythrocytes was employed. This assay uses a DNA binding fluorescent dye (SYBR Green) to detect parasite DNA following cell lysis. Because mature erythrocytes lack DNA, only Plasmodium-derived DNA is detected.
NCGC Assay Protocol Summary: The SYBR Green viability assay was adapted from a method described previously (Plouffe et al., 2008). For screening 3 ul culture medium was dispensed into 1536 well black clear bottom plates (Aurora Biotechnologies) using a Multidrop Combi (Thermo Fisher Scientific Inc.), 23 nL compounds in DMSO were added by a pin tool (Kalypsys), and 5 ul of erythrocytes infected with P. falciparum (0.3% parasitemia, 2.5% hematocrit final concentration) were added. The plates were incubated at 37 C in a humidified incubator in 5% CO2 for 72 h, and 2 ul lysis buffer (20 mM Tris HCl, 10 mM EDTA, 0.16% saponin, 1.6% triton X, 10X SYBR Green I supplied as 10,000X […] by Invitrogen) was added to each well. The plates were mixed for 25 sec with gentle shaking and incubated overnight at room temperature in the dark. The following morning, fluorescence intensity at 485(14) nm excitation and 535(25) nm emission wavelengths was measured on an EnVision (Perkin Elmer) plate reader. Plate reads were normalized relative to the control inhibitor (0.29 uM artemisinin) and vehicle (DMSO) wells present on each plate and then corrected by an algorithm using vehicle-only control plates at the beginning and end of the compound plate stack.
Potency means the concentration at half of the fitted maximal effect.

| SMILES | activity, negative = inhibition | Potency |
| --- | --- | --- |
| Cc1c(C)c2c(c(C)c1O)CC[C@@](C)(CCC[C@@H](C)CCC[C@@H](C)CCCC(C)C)O2 | 0.585% | – |
| CCOc1ccc2c(c1)C(C)=CC(C)(C)N2 | 0.221% | – |
| CCCC(=O)O[C@]1(C(=O)CCl)[C@H](C)C[C@@H]2[C@H]3CCC4=CC(=O)C=C[C@]4(C)[C@@]3(F)C(=O)C[C@@]21C | – | 4780 nM (active) |
| CO[C@H]1C[C@@H]2CC[C@@H](C)[C@@](O)(O2)C(=O)C(=O)N2CCCC[C@H]2C(=O)O[C@H]([C@H](C)C[C@@H]2CC[C@@H](OCCO)[C@H](OC)C2)CC(=O)[C@H](C)/C=C(\C)[C@@H](O)[C@@H](OC)C(=O)[C@H](C)C[C@H](C)/C=C/C=C/C=C/1C | – | 1900 nM (active) |
| CCCCC(C)(O)C/C=C/[C@H]1[C@H](O)CC(=O)[C@@H]1CCCCCCC(=O)OC (stereo not given in full) | -1.75% | – |
| Cc1c(C)c2c(c(C)c1O)CC[C@@](C)(CCC[C@H](C)CCC[C@H](C)CCCC(C)C)O2 | 0.323% | – |
| CC(Cc1ccc(O)c(O)c1)C(C)Cc1ccc(O)c(O)c1 (stereo not given) | -2.91% | – |
| CC(=O)N[C@@H](CC(=O)O)C(=O)N[C@@H](CCC(=O)O)C(=O)O (Ac-Asp-Glu-OH) | 6.37% | – |
| O=C(COc1ccc(Cl)cc1)OCCNC12CC3CC(CC(C3)C1)C2 | -3.54% | – |
| C#CCOc1ccc2c(C)cc(=O)oc2c1 | 4.64% | – |
| CCCCCCCCCCCC[n+]1ccc2ccccc2c1 | – | 849 nM (active) |
| CCOC(C)=O | 4.4% | – |
| C[C@]12O[C@H](C[C@]1(O)CO)n1c3ccccc3c3c4c(c5c6ccccc6n2c5c31)CNC4=O | – | 269 nM (active) |
| CCCC(=O)Nc1ncnc2c1ncn2C1OC2COP(=O)(O)OC2C1OC(=O)CCC (stereo not given) | -5.45% | – |
| Cc1cn([C@H]2C[C@H](O)[C@@H](CO)O2)c(=O)[nH]c1=O | 0.0073% | – |
| COC(=O)[C@H]1[C@H]2C[C@@H]3c4[nH]c5ccccc5c4CCN3C[C@H]2C[C@@H](OC(=O)c2cc(OC)c(OC)c(OC)c2)[C@@H]1OC | – | 536 nM (active) |
| CCCCCCCC/C=C\CCCCCCCC(=O)O | -1.73% | – |
| C=CCSSSCC=C | -2.22% | – |
| CC(=O)Oc1c(C)cc(OCC(O)CNC(C)C)c(C)c1C (stereo not given) | 7.4% | – |
| C[C@@H]1CCC2[C@@H](C)[C@@H](O)O[C@@H]3O[C@@]4(C)CC[C@@H]1[C@@]23OO4 (stereo not given in full) | – | 3.4 nM (active) |

| SMILES | activity, negative = inhibition | Potency |
| --- | --- | --- |
| CCCCCCCC(=O)O | 0.399% | – |
| O=C(Nc1cccc(C(F)(F)F)c1)c1cc(Br)cc(Br)c1O | – | 15100 nM (active) |
| CCOc1ccc(N=Nc2ccc(N)cc2N)cc1 | -18.7% | – |
| O=S(=O)(O)O | 8.86% | – |
| CCN(CC)CCOc1ccc(-c2nc3cc(Cl)ccc3s2)cc1 | -9.69% | – |
| Nc1ncnc2c1ncn2[C@@H]1O[C@H](COP(=O)(O)OP(=O)(O)OP(=O)(O)O)[C@@H](O)[C@H]1O | -4.63% | – |
| CC(NNC(=O)c1ccccc1)c1ccccc1 (stereo not given) | 3.19% | – |
| CC(C)N=c1cc2n(-c3ccc(Cl)cc3)c3ccccc3nc-2cc1Nc1ccc(Cl)cc1 | -11.5% [at 12.8 µM] | – |
| Cc1cc(C(=O)NNCc2ccccc2)no1 | 0.787% [at 12.8 µM] | – |
| CC1=C(/C=C/C(C)=C/C=C/C(C)=C/C=C/C=C(C)/C=C/C=C(C)/C=C/C2=C(C)CCCC2(C)C)C(C)(C)CCC1 | -3.99% | – |
| COC(C(=O)C(O)C(C)O)C1Cc2cc3cc(OC4CC(OC5CC(O)C(O)C(C)O5)C(O)C(C)O4)c(C)c(O)c3c(O)c2C(=O)C1OC1CC(OC2CC(OC3CC(C)(O)C(O)C(C)O3)C(O)C(C)O2)C(O)C(C)O1 (stereo not given) | – | 3010 nM (active) |
| IC(I)I | -8.4% | – |
| O=C(O)CN(CCN(CC(=O)O)CC(=O)O)CC(=O)O | 1.87% | – |
| NC(=O)c1ncn(C2OC(CO)C(O)C2O)n1 (stereo not given) | -2.7% | – |
| O=C(O)CCC(=O)C(=O)O | 2.66% | – |
| CN1C(=O)CN2CCc3ccccc3C2c2cc(Cl)ccc21 (stereo not given) | -5.04% | – |
| C[C@]12CCC(=O)C=C1CC[C@@H]1[C@@H]2[C@@H](O)C[C@@]2(C)[C@H]1CC[C@]2(O)C(=O)COP(=O)(O)O | -3.62% | – |
| CC1(C)S[C@@H]2[C@H](NC(=O)[C@@H](NC(=O)N3CCNC3=O)c3ccccc3)C(=O)N2[C@H]1C(=O)O | 0.545% [at 12.8 µM] | – |
| CCN(CC)Cc1cc(Nc2ccnc3cc(Cl)ccc23)ccc1O | – | 144 nM (active) |
| CCCCCCCCCCCCCCCC(=O)OCC(COC(=O)CCCCCCCCCCCCCCC)OC(=O)CCCCCCCCCCCCCCC | -5.96% | – |
